Experimental findings from PubChem BioAssay (Tox21) are described below.

Molecules are shown by their SMILES. Where “and” joins values, the source holds several entries; their conditions need not be identical. Equal entries are not always repeated. Results filed as inconclusive are left out. Some structures have more than one record in an assay (separate samples or runs), and their calls can disagree. Calls of active or inactive are those of the source. Unless noted, the call rests on the fitted dose curve; in most records, active means well fitted curve in the direction sought with a large enough effect in the repeat runs; inconclusive means weak or mixed curves; inactive means no such curve, though single readings can be large; an effect the other way counts as inactive or inconclusive.

A short description of assay [1]: Human pregnane X receptor (PXR) small molecule agonists, qHTS cell viability counter screen (AID 1346977). Further: nearly all actives have a fitted effect of over 50% in size. Further: potency means the concentration at half of the fitted maximal effect. The method, boiled down:
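HepG2 cells stably carrying the PXR-Luc reporter are cultured with 5% charcoal-stripped FBS and treated with compounds for 24hr. CellTiter-Fluor is added at 23hr and fluorescence is read after 1hr.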
A general note: Quantitative high-throughput screening tests each substance at several concentrations.

Assay [2] can be described thus: Caspase-3/7 induction in HepG2 cells by small molecules, qHTS assay (AID 1346978). Further: nearly all actives have a fitted effect of over 15% in size. Further: potency means the concentration at half of the fitted maximal effect. An outline of the steps:
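Wild-type HepG2 cells, 2,000/well, settled 5 hr at 37 C and 5% CO2, then compound-treated for 17 hr; caspase-3/7 activity read by luminescent Caspase-Glo 3/7 after 30 min at room temperature.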

The nature of assay [3]: Caspase-3/7 induction in CHO-K1 cells by small molecules, qHTS cell viability counter screen (AID 1346979). Further: nearly all actives have a fitted effect of over 35% in size. Further: potency means the concentration at half of the fitted maximal effect. The method, boiled down:
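Seeding: 1,500 CHO-K1 cells/well. Rest: 5hr, 37C. Treatment: compounds in DMSO, 16hr. Read: CellTiter-Fluor, 1hr, fluorescence.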

The nature of assay [4]: Caspase-3/7 induction in CHO-K1 cells by small molecules, qHTS assay (AID 1346980). Further: nearly all actives have a fitted effect of over 15% in size. The method, boiled down:
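Wild-type CHO-K1 cells exposed to compounds for 17hr at 37 C, 5% CO2. Caspase-3/7 activity then measured by Caspase-Glo 3/7 luminescence after 30min at room temperature.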

Assay [5] is described as follows: Caspase-3/7 induction in HepG2 cells by small molecules, qHTS cell viability counter screen (AID 1346981). Further: series mostly up to about 92 µM; nearly all actives have a fitted effect of over 30% in size. An outline of the steps: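 Steps: seed 2,000 HepG2 cells per well; incubate 5 hr at 37 C; pin-add compounds in DMSO; incubate 16 hr; add CellTiter-Fluor; after 1 hr at 37 C and 5% CO2, read fluorescence.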
The target of assay [6] is Nuclear receptor subfamily 1 group I member 2 (Homo sapiens) (UniProt O75469). Briefly: Human pregnane X receptor (PXR) small molecule agonists, qHTS assay (AID 1346982). Further: nearly all actives have a fitted effect of over 35% in size. Further: potency means the concentration at half of the fitted maximal effect. The method, boiled down: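 Agonist mode qHTS: PXR-Luc HepG2 cells plated 5 hr before DMSO-dissolved compounds were pinned in, cultured 24 hr at 37 C, 5% CO2; ONE-Glo luminescence readout.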
Nuclear receptor subfamily 1 group I member 2 (Homo sapiens), sequence (O75469 whole entry, looked up): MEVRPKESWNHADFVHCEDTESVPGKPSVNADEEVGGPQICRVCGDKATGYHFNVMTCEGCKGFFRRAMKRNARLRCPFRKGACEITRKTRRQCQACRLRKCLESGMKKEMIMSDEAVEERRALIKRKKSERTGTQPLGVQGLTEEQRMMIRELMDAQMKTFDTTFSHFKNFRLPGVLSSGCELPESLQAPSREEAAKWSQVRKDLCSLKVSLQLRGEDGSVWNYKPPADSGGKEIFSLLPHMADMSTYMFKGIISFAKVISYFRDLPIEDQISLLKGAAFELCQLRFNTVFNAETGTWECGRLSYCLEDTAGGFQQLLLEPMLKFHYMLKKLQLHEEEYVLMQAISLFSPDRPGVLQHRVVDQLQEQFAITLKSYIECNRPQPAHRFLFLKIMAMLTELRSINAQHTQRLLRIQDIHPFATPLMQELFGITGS
Assay [7] addresses Acetylcholinesterase (Homo sapiens) (UniProt P22303). The assay can be described thus: Acetylcholinesterase (AChE) small molecule antagonists: colormetric cell-based qHTS assay (AID 1347395; calls by dose curve; further: nearly all actives have a fitted effect of over 30% in size). The method, boiled down:
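Quantitative HTS in attached SH-SY5Y cells: 30 min compound exposure, then 90 min with acetylthiocholine and DTNB at 37 C; colour from thiocholine reports AChE activity.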

The target is the same in assay [8]. The assay can be described thus: Acetylcholinesterase (AChE) small molecule antagonists: enzyme-based qHTS assay (AID 1347397; calls by dose curve; further: nearly all actives have a fitted effect of over 55% in size). Particulars: Potency: AChE enzyme activity inhibition. An outline of the steps: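 Recombinant human AChE (50 mU/mL) preincubated with compound 30 min at room temperature; acetylthiocholine plus DTNB then added, and thiocholine formation read colorimetrically after 10 min at room temperature. DMSO served as vehicle control.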

For assay [9] the target is unchanged. Briefly: Acetylcholinesterase (AChE) small molecule antagonists: fluorescence cell-based qHTS assay (AID 1347398; calls by dose curve; further: nearly all actives have a fitted effect of over 50% in size). The note with it: Potency: AChE activity. The method, boiled down:
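SH-SY5Y cells (2000/well), attached overnight, incubated with compound 30 min at 37 C. Acetylthiocholine plus Thiolite Green then added for 40 min at room temperature. Thiocholine fluorescence (Ex/Em 490/520 nm) reports cellular AChE activity.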

Assay [10] has the same target. The assay can be described thus: Acetylcholinesterase (AChE) small molecule antagonists: enzyme-based qHTS assay with human liver microsomes (AID 1347399; calls by dose curve; further: nearly all actives have a fitted effect of over 60% in size). The note with it: Potency: qHTS inhibition. The method, boiled down:
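Recombinant human AChE (50 mU/mL in the enzyme mix) and human liver microsomes (0.25 mg/mL final) were preincubated with compound and NADPH (0.25 mg/mL final) for 30 min at 37 C. Acetylthiocholine/DTNB was then added; thiocholine was read colorimetrically after 10 min at room temperature.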

Assay [11] has as its target Cytochrome P450 2D6 (Homo sapiens) (UniProt P10635). Briefly: Cytochrome P450 Family 2 Subfamily D Member 6 (CYP2D6) small molecule antagonists: luciferase reporter qHTS assay (AID 1671196). Further: nearly all actives have a fitted effect of over 50% in size. Further: potency means the concentration at half of the fitted maximal effect. An outline of the steps: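 P450-Glo format: CYP2D6 converts a proluciferin substrate to luciferin in an NADPH-driven reaction lasting 1 h at room temperature. Light output, proportional to CYP2D6 activity, reflects interference by test chemicals.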
Background: In a reporter assay the amount or activity of a reporter protein is the signal.

The target of assay [12] is Cytochrome P450 2C19 (Homo sapiens) (UniProt P33261). Briefly: Cytochrome P450 Family 2 Subfamily C Member 19 (CYP2C19) small molecule antagonists: luciferase reporter qHTS assay (AID 1671197). Further: nearly all actives have a fitted effect of over 65% in size. Further: potency means the concentration at half of the fitted maximal effect. The method, boiled down: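 Light output is proportional to CYP2C19 activity: proluciferin substrate is converted to luciferin, then detected by a luciferin detection reagent that also stops the 1 h, 37C NADPH-driven reaction. Ketoconazole serves as positive control.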
Cytochrome P450 2C19 (Homo sapiens), sequence (P33261 whole entry, looked up): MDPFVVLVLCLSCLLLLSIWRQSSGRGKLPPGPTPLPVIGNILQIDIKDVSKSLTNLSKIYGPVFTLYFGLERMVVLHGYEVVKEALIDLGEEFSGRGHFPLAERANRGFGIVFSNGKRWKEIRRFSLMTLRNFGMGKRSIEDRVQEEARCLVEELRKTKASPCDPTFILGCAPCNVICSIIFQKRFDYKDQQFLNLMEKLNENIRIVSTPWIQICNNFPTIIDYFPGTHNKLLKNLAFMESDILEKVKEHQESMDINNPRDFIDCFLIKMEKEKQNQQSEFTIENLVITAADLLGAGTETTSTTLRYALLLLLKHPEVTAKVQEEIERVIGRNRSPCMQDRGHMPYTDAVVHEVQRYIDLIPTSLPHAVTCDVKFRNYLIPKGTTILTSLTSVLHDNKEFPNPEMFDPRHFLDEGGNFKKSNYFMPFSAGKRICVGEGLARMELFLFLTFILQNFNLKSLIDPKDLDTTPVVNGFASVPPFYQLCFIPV

In assay [13] the target is Cytochrome P450 2C9 (Homo sapiens) (UniProt P11712). Briefly: Cytochrome P450 Family 2 Subfamily C Member 9 (CYP2C9) small molecule antagonists: luciferase reporter qHTS assay (AID 1671198). Further: nearly all actives have a fitted effect of over 50% in size. Further: potency means the concentration at half of the fitted maximal effect. An outline of the steps:
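P450-Glo proluciferin substrate with CYP2C9 enzyme; 10 min RT preincubation, then NADPH regeneration 1 h at 37C; luciferin detection reagent 20 min RT, luminescence in relative luminescence units.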

Assay [14] concerns the target Cytochrome P450 1A2 (Homo sapiens) (UniProt P05177). The assay can be described thus: Cytochrome P450 Family 1 Subfamily A Member 2 (CYP1A2) small molecule antagonists: luciferase reporter qHTS assay (AID 1671199). Further: nearly all actives have a fitted effect of over 50% in size. Further: potency means the concentration at half of the fitted maximal effect. An outline of the steps: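 Inhibition of CYP1A2 conversion of proluciferin to luciferin, detected by luminescence. Reaction run 1 h at room temperature with NADPH regeneration after brief compound preincubation.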

The target of assay [15] is Voltage-gated inwardly rectifying potassium channel KCNH2 (Homo sapiens) (UniProt Q12809). The assay can be described thus: Human Ether-a-go-go-Related Gene (hERG) channel small molecule antagonists: fluorescence cell-based qHTS assay (AID 1671200). The method, boiled down: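 First, 1000 cells per well are seeded and cultured overnight at 37 C. Next, FluxOR II dye is loaded for 1 h at room temperature, protected from light. After 10 more minutes, stimulus is added and fluorescence is read.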
Voltage-gated inwardly rectifying potassium channel KCNH2 (Homo sapiens), sequence (Q12809 whole entry, looked up): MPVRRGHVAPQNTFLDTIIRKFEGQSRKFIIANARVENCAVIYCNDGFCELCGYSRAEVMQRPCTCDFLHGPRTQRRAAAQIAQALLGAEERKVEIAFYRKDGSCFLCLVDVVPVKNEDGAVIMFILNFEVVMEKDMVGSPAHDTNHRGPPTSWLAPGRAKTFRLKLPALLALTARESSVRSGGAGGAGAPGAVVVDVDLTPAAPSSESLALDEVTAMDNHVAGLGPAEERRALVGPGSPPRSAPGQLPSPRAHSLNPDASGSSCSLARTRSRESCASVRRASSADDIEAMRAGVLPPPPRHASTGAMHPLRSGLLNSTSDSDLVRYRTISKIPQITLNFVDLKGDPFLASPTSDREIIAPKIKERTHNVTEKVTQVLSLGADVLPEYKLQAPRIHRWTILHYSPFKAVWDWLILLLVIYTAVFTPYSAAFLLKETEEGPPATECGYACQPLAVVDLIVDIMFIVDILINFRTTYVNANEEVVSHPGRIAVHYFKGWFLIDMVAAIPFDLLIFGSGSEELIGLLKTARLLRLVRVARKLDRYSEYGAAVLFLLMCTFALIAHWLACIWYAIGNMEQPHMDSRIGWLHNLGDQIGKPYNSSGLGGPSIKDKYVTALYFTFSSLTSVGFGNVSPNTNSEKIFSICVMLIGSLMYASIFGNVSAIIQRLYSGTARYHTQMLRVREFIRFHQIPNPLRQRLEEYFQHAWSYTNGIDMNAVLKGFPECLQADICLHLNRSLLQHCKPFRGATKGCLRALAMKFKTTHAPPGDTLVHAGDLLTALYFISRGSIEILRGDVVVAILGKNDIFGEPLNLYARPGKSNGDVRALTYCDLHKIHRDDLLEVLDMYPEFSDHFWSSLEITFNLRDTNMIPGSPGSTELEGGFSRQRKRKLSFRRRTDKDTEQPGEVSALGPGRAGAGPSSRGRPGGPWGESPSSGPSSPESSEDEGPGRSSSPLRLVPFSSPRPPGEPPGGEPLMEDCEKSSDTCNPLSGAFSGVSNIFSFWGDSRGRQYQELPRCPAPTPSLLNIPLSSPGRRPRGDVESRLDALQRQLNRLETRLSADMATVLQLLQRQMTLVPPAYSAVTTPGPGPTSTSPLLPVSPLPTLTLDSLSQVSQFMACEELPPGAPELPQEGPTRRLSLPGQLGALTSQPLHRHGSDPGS
Background: The hERG channel carries a current that helps repolarise heart muscle cells.

For assay [16], the target named is Cytochrome P450 3A4 (Homo sapiens) (UniProt P08684). Briefly: Cytochrome P450 Family 3 Subfamily A Member 4 (CYP3A4) small molecule antagonists: luciferase reporter qHTS assay (AID 1671201). The method, boiled down: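 Enzyme and proluciferin substrate are mixed with test chemicals for 10 min, then NADPH regeneration system drives turnover for 1 h at room temperature. A detection reagent halts the reaction; luminescence after 20 min gives relative activity.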
Cytochrome P450 3A4 (Homo sapiens), sequence (P08684 whole entry, looked up): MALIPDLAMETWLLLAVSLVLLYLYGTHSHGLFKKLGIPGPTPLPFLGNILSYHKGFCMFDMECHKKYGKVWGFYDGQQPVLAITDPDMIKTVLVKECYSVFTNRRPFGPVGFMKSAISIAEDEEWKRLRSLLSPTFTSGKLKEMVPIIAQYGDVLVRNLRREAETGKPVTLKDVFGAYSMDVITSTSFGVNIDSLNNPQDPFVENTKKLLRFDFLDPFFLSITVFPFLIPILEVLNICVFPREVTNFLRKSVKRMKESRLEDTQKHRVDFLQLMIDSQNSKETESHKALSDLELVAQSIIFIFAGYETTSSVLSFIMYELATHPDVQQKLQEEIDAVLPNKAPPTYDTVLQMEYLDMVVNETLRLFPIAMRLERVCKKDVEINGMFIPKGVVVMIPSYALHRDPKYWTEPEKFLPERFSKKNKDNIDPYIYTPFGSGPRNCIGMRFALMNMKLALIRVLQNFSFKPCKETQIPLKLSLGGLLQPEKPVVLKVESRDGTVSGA

For assay [17], the target named is Nuclear receptor subfamily 1 group I member 2 (Homo sapiens) (UniProt O75469). The assay can be described thus: CYP3A4 induction through human pregnane X receptor (PXR) by small molecules, qHTS assay (AID 1346984). Further: nearly all actives have a fitted effect of over 40% in size. The method, boiled down:
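Steps: seed DPX-2 cells, 5 hr at 37C; pin-transfer compounds; 24 hr at 37C; add Luciferin-IPA (3uM final), 3 hr at 37C; add One-Glo, 30 min RT; read luminescence.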

The target is the same in assay [18]. Briefly: Human pregnane X receptor (PXR) activation by small molecules, qHTS assay (AID 1346985). Further: nearly all actives have a fitted effect of over 40% in size. The method, boiled down: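 DPX-2 cells (HepG2 co-transfected with a PXR response element and a CYP3A4-promoter luciferase construct) were seeded at 2,000 per well, rested 5 hr at 37C, then exposed to DMSO-dissolved compounds for 24 hr. Activation was read as luciferase luminescence.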

Assay [19] addresses Nuclear receptor subfamily 1 group I member 2 (Rattus norvegicus) (UniProt Q9R1A7). The assay can be described thus: Rat pregnane X receptor (rPXR) activation by small molecules, qHTS assay (AID 1346983). Further: nearly all actives have a fitted effect of over 20% in size. The note with it: rPXR luciferase reporter cells, One-Glo luminescence, 24 h; max activation: stronger effect = higher value. An outline of the steps:
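Cell-based rPXR activation assay: rPXR cells, 2,000 per well, rested 5hr at 37 C, then exposed to compounds in DMSO for 24 hr at 37 C. Luciferase activity read by One-Glo luminescence after 30 min at room temperature.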
On the % scale 0 is the no-effect control and ±100 the full control effect.

Cytochrome P450 1A2 (Homo sapiens), sequence (P05177 whole entry, looked up): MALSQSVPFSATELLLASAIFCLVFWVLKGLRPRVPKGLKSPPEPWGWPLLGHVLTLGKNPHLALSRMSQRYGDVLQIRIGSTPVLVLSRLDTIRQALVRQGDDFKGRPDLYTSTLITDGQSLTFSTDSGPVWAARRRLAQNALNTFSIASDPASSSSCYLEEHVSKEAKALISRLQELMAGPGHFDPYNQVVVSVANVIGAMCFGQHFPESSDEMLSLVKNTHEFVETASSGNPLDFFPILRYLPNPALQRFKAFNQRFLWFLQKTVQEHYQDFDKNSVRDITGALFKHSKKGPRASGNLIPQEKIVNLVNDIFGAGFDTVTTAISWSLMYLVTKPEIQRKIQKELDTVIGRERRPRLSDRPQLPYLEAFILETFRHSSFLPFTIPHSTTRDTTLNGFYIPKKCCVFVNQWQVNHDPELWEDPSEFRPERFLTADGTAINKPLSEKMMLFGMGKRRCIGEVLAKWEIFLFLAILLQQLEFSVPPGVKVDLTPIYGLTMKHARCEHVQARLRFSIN
Acetylcholinesterase (Homo sapiens), sequence (P22303 whole entry, looked up): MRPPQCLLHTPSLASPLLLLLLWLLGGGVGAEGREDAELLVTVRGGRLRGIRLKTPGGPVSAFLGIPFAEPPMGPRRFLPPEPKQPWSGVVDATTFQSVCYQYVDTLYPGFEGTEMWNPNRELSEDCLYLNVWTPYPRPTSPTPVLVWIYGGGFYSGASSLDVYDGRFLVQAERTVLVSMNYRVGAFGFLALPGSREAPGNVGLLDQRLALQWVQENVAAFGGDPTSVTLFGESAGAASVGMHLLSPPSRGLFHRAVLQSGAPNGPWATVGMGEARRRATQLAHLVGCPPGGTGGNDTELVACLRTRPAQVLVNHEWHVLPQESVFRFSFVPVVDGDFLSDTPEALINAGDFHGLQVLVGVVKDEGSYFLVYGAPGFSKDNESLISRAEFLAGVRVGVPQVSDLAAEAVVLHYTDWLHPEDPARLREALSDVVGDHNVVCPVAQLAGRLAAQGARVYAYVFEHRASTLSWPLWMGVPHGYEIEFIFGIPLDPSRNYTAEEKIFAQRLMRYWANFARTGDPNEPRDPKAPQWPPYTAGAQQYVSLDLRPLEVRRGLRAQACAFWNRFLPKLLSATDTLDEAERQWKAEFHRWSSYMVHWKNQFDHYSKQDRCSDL
Cytochrome P450 2D6 (Homo sapiens), sequence (P10635 whole entry, looked up): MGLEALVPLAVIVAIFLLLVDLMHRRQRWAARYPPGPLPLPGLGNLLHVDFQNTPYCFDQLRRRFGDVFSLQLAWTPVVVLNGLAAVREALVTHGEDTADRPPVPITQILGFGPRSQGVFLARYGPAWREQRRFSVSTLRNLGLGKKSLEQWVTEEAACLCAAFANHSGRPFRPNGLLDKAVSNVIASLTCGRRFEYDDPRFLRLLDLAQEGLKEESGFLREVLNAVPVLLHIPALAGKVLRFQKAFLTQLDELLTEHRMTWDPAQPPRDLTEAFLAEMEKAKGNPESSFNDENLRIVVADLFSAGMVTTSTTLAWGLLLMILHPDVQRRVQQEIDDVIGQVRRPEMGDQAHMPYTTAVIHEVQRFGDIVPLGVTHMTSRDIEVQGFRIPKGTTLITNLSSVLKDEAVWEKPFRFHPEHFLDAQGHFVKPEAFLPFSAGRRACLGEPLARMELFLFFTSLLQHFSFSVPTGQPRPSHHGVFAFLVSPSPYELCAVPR
Cytochrome P450 2C9 (Homo sapiens), sequence (P11712 whole entry, looked up): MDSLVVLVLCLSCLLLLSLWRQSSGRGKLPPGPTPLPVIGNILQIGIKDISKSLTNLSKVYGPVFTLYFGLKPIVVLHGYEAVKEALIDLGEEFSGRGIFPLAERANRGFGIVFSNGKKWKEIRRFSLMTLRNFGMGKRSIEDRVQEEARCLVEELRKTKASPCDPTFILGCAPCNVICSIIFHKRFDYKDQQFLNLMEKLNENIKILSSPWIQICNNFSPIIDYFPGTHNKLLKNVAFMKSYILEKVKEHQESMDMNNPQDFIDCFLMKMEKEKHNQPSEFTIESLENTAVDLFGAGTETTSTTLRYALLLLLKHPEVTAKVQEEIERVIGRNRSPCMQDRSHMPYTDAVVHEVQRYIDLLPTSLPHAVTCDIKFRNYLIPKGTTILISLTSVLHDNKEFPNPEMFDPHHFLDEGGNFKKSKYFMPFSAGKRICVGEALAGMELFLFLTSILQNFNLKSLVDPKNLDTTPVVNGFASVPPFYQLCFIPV

Take `Oc1cccc(Cl)c1Cl`: the Potency entry in assay [1], in [2], in assay [3], in [4], in assay [5] and in [6] was “inactive” each time. Besides, the Potency result in assay [7], in [8], in assay [9], in [10], in assay [13] and in [15] was “inactive” in each case. For the same compound, in [16], the Potency entry was “inactive”. For the same compound, the Potency in assay [11] was 56.6 µM (active); in [12] it was 80 µM (active); in assay [14] it was 35.7 µM (active).
As to `CSC(C)(C)/C=N/O`, the Potency result in assay [1], in assay [2], in [3], in assay [4], in assay [5] and in assay [6] was “inactive” each time. In addition, the Potency result in assay [7], in assay [8], in [9], in assay [10], in assay [11] and in [13] was “inactive” in each case. Moreover, the Potency result in assay [14] and in assay [15] was “inactive” in each case.
Turning to `Cc1cccc(Cc2cnc[nH]2)c1C`, the Potency result in assay [1], in assay [2], in assay [3], in assay [4], in assay [5] and in assay [6] was “inactive” in each case. Further, the Potency entry in assay [7], in assay [8], in assay [10] and in [15] was “inactive” each time. Besides, the Potency was 2.45 µM (active) in [11], 2.19 µM (active) in [12], 347 nM (active) in [13] and 0.911 µM (active) in assay [14].
In the case of `COC(=O)c1ccccc1S(=O)(=O)NC(=O)Nc1nc(C)nc(OC)n1`, the Potency result in assay [1], in [2], in assay [3], in assay [4], in assay [5] and in assay [6] was “inactive” each time. Moreover, the Potency result in [7], in assay [8], in [9], in [10], in assay [15] and in assay [16] was “inactive” each time. Further, the Potency was 8.88 µM (active) in [11] and 35.3 µM (active) in assay [12].
Take `CCNc1nc(NC(C)C(C)C)nc(SC)n1` (stereo not drawn): the Potency entry in assay [1], in assay [2], in assay [3], in assay [4], in assay [5] and in assay [7] was “inactive” each time. The Potency result in [8], in assay [9], in assay [10], in [11], in assay [15] and in assay [16] was “inactive” in each case. For the same compound, the values for the Potency in [6], in [12] and in assay [14] were 30.6 µM (active), 39.9 µM (active) and 25.2 µM (active), respectively.
For `CCN(CC)C(=S)S`, the Potency in assay [1] is 28.2 µM (active) and inactive; in assay [2], “inactive and 27.1 µM (active)”; in assay [3] it was 13.8 µM (active) and 7.65 µM (active) and 27.3 µM (active); in assay [6] it was 27.1 µM (active) and 61.1 µM (active); in assay [12], 71.6 µM (active) and 50 µM (active) and inactive; in [13], 62.9 µM (active) and 31.7 µM (active). Besides, in [14], the Potency is 40.3 µM (active). The Potency result in assay [4], in assay [5], in assay [17], in assay [18], in assay [7] and in assay [8] was “inactive” each time. The Potency result in assay [9], in assay [10] and in [11] was “inactive” each time.
With `CNC(C)(C)Cc1ccccc1`, the Potency result in assay [1], in [2], in assay [3], in assay [4], in assay [5] and in assay [6] was “inactive” in each case. For the same compound, the Potency result in [17], in assay [18], in assay [7], in [8], in [9] and in [10] was “inactive” throughout. In addition, the Potency result in assay [12], in assay [13], in assay [14], in assay [15] and in [16] was “inactive” throughout. Further, the max activation in assay [19] was -0.549% (inactive). Moreover, in assay [11], the Potency was 9.77 µM (active).
